PHOSPHO1 block: blocks human PHOSPHO1 phosphatase activity. Q8TCT1. recombinant PHOSPHO1, absorbance phosphatase assay. AID 1565. actives 1.1% (n = 290,000). inhibition, % at 13.3 µM; in the data active means inhibition above about 60%
Wnt act: Wnt/beta-catenin pathway activation; Wnt/beta-catenin reporter cell assay, activator, plate reader; activation, % at 9.35 µM; actives 1.2% (n = 300,000); in the data active means activation above about 30%, passing the limit was not always enough; inconclusive means no clear call, values can overlap the other calls;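 further: 0% = neutral control wells and 100% = positive control wells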
esBAF inh: blocks esBAF chromatin remodeling in mouse ES cells; AID 602393; actives 2% (n = 350,000); Bmi1-luciferase knock-in reporter, 24 h; 100% = twice the neutral-well signal; reporter increase, % at 12.5 µM; in the data active means activation above about 40%; inconclusive means no clear call, values can overlap the other calls;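 further: 0% = median of the plate's neutral control wells and 100% = double that signal; a rise in the Bmi1 reporter signal indicates esBAF inhibition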
APOBEC3A inh: human APOBEC3A DNA deaminase inhibition. P31941. recombinant A3A, FAM/TAMRA ssDNA deamination fluorescence. inhibition, % at 20 µM. actives 0.41% (n = 330,000). AID 493011;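 active means at least 40% inhibition at 20 µM here, with at most 30% in a related deaminase screen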;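 further: plate controls were A3A with DMSO for no effect and wells lacking A3A enzyme for full effect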
Target sequence (P31941 whole entry, looked up): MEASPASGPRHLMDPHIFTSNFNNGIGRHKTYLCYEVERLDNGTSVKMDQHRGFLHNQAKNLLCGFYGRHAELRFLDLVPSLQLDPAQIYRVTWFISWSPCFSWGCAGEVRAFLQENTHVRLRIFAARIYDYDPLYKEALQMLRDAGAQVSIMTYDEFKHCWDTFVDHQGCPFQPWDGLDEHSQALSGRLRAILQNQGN
A3G deaminase: APOBEC3G (human) deaminase inhibition | recombinant A3G, ssDNA deamination FAM/TAMRA fluorescence | inhibition, % at 20 µM | actives 0.28% (n = 330,000);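 active means inhibition of at least 40% at 20 µM, with no more than 30% in the related APOBEC3A deaminase screen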;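 further: plate controls were DMSO wells with A3G for no effect and wells lacking A3G enzyme for full effect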
Target sequence (Q9HC16 whole entry, looked up): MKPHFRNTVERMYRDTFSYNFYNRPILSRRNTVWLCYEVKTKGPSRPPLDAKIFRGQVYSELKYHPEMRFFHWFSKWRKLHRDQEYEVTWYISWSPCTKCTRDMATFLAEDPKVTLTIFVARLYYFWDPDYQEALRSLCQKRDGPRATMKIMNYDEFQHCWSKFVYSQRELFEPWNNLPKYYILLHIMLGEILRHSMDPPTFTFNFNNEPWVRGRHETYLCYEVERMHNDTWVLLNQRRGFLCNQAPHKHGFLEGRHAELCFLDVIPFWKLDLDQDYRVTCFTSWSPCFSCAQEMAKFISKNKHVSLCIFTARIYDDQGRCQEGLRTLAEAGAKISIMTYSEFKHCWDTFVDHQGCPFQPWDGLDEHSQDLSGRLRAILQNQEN
MITF act: increases MITF-driven TRPM1 promoter luciferase signal. activation, % at 12.5 µM. SK-MEL-5 TRPM1-promoter luciferase, 24 h; % of positive control, neutral wells = 0. AID 588334. actives 0.75% (n = 300,000);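 active means mean activation of at least 80% with every replicate also reaching 80%; inconclusive means mean reaches 80% but some replicate falls short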;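 further: 0% = neutral control wells and 100% = parthenolide positive control wells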
A3A conf: confirmation of human APOBEC3A DNA deaminase inhibitors | shares compounds with APOBEC3A inh | recombinant A3A, ssDNA deaminase UDG fluorescence assay | inhibition, % at 20 µM | actives 63% (n = 1,400) | AID 493151;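 active means inhibition reaching a set limit, 80% of the first screen's cutoff, at 20 µM in any replicate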;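 further: plate controls were DMSO wells with A3A for no effect and wells lacking A3A enzyme for full effect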
UDG A3A counter: counter-screen for APOBEC3A inhibitors: UDG; shares compounds with APOBEC3A inh; UDG counterscreen, FAM/TAMRA uracil oligo fluorescence; inhibition, % at 20 µM; 1,000 tested, under 10 active; AID 504714; call rule not given here
An asterisk follows results filed as active; ? = inconclusive; · = not tested or not shown; ! = not active in a repeat. A selection: hits, their analogues and other compounds. The true share with any hit is near 3.6%.

SMILES	PHOSPHO1 block	Wnt act	esBAF inh	APOBEC3A inh	A3G deaminase	MITF act	A3A conf	UDG A3A counter
Cc1ccc(NC(=O)c2ccc3snnc3c2)cc1	-1	0	·	-6	-7	51	·	·
Cc1noc(C)c1NC(=O)N(C)C[C@@H]1Oc2c(NC(=O)Nc3ccc4c(c3)OCO4)cccc2C(=O)N([C@@H](C)CO)C[C@H]1C	·	·	4	·	·	·	·	·
CCCCN(C(=O)c1c(CC)noc1C)c1c(N)n(CCCC)c(=O)[nH]c1=O	·	1	-4	44*	0	-3	23	-2
COc1ccc2nc(/N=C(\N)NC(=O)N3c4ccccc4Sc4ccccc43)nc(C)c2c1	-52	-3	·	1	-4	-1	·	·
CCCN(CC(=O)Nc1ccc(F)c(F)c1F)C(=O)C1=COCCO1	·	-3	2	51*	15	-5	4	·
CC[n+]1ccc(/C=C/c2ccc(N(C)C)cc2)c2ccccc21	28	-4	·	·	·	-88	·	·
C[C@@H]1CN([C@H](C)CO)C(=O)c2cc(/C=C/c3ccccc3)cnc2O[C@H]1CN(C)C(=O)c1ccccc1	·	·	6	·	·	·	·	·
CCN(Cc1ccc(OC)c(F)c1)C(=O)CCl	34	0	·	-1	-12	-75	·	·
O=C/C(=C\Nc1ccccn1)c1nc2ccccc2o1	8	·	38	-3	-4	5	·	·
COc1ccc(-c2ccc(-c3nnc(-c4ccncc4)o3)cc2)cc1	-18	·	·	·	·	·	·	·
Cn1cccc1C(=O)C(=O)Nc1ccc(Cl)cc1	33	9	13	36	-6	·	·	·
CCOC(=O)C1=C(C)N=C2SCCC(=O)N2C1c1cc(Br)ccc1OC (stereo not drawn)	·	·	·	40*	-4	-1	-7	-1
COc1ccccc1NC(=O)COC(=O)c1cc2c(s1)CCC2	·	-1	·	56*	6	8	46*	-1
COCC(=O)Nc1ccc2c(c1)C(=O)N(C)[C@H]1CC[C@H](CC(=O)Nc3cccc(C)c3)O[C@@H]1CO2	·	·	2	·	·	·	·	·
CCC1=[N+](C)c2cccc3cccc(c23)N1C	7	0	·	65*	22	-1	78*	-3
COC(=O)c1ccc(/C=N/Nc2nc(-c3ccccc3)cs2)cc1	4	-4	·	-1	-1	9	·	·
COc1cccc(-n2cc(CNC(=O)C3CCC(=O)N(C4CC4)C3)cn2)c1 (stereo not drawn)	40	2	2	-2	-4	11	·	·
C[N+]1(C2CCC3CCCC2C3O)CCCCC1 (stereo not drawn)	-1	-4	-5	65*	21	-3	68*	4
C[n+]1ccccc1/C=N/O	6	1	-3	65*!	3	5	80*	-1
COc1ccc2c(c1)CCc1sc(NC(=O)c3ccc(C)cc3)nc1-2	-47	·	3	50*	5	0	26	·
CCN1CCN(c2ccc(S(=O)(=O)N3CCOCC3)cc2NC(=O)c2ccc(C(F)(F)F)cc2)CC1	·	-2	-11	60*	5	-1	27	·
O=C(NCc1ccc2c(c1)OCO2)c1cc(-n2cnnc2)ccc1Cl	-7	4	4	57*	12	·	72*	-1
COc1ccc(-c2cn(Cc3ccc(C(=O)c4ccccc4)cc3)nn2)cc1	-2	?	·	-1	-6	·	·	·
CC1(c2ccc(Cl)cc2)NC(=O)N(CC(=O)Nc2ccc(N3CCCCC3)cc2)C1=O (stereo not drawn)	·	-3	-2	45*	-6	-7	-6	-3
CC[n+]1c(/C=C/c2ccc(OC)c(OC)c2)ccc2ccccc21	14	8	80*	79*	-14	·	93*	0
SMILES	PHOSPHO1 block	Wnt act	esBAF inh	APOBEC3A inh	A3G deaminase	MITF act	A3A conf	UDG A3A counter
O=C(O)c1cccc(-n2cccc2/C=C2\NC(=O)N(Cc3ccc(F)cc3)C2=O)c1	34	3	·	87*	29	-4	74*	-2
CCCCOC(=O)c1ccc(Nc2ccc([N+](=O)[O-])cn2)cc1	-1	-1	·	-2	-2	-4	·	·
COc1ccc(/C=N/OC(=O)Nc2ccccc2OC)cc1	-10	5	·	97*	-3	65	-64	6
COc1ccccc1S(=O)(=O)N[C@@H]1CC[C@@H](CCn2cc(C3CCCCC3)nn2)O[C@@H]1CO	·	·	-3	·	·	·	·	·
Cc1cccc(C)c1OCC(=O)NCc1nnc(SCC(=O)NC2CCCCC2C)n1C (stereo not drawn)	-11	·	-12	53*	10	-11	60*	3
CC(C)C#Cc1cnc2c(c1)C(=O)N([C@@H](C)CO)C[C@@H](C)[C@H](CN(C)Cc1ccc3c(c1)OCO3)O2	·	·	2	·	·	·	·	·
CCN(CC)S(=O)(=O)c1ccc(C(=O)Nc2ccc(C(F)(F)F)n(C)c2=O)cc1	28	-1	-9	-1	-4	-2	·	·
CCC(=O)Nc1cccc(-c2nnc(SCC(=O)NCc3ccco3)n2C)c1	-71	·	-4	46*	21	·	68*	3
Cc1c(NC(=O)c2ncn[nH]2)cccc1-c1nc2ccccc2s1	6	·	·	75*	25	-2	72*	3
CO[C@H]1CN(C)C(=O)c2cc(NC(=O)C3CC3)ccc2OC[C@@H](C)N(C(=O)c2ccncc2)C[C@H]1C	·	·	0	·	·	·	·	·
CC1=CC(C)(C)[N+](C)(C)c2ccc(C)cc21	37	-1	·	45*	12	-6	71*	0
CCn1c(/C=C/N(C)c2ccccc2)[n+](CC)c2ccc(Cl)cc21	18	-1	-11	42*	19	-65	64*	-2
CC(C)NC(=O)Nc1ccc2c(c1)CC(=O)N([C@H](C)CO)C[C@@H](C)[C@@H](CN(C)S(=O)(=O)c1cn(C)cn1)O2	·	·	-1	·	·	·	·	·
C=CCn1c(CNC(=O)c2cccs2)nnc1SCC(=O)Nc1ccc(C(=O)O)cc1	90*	·	0	48*	6	11	4	·
CCn1c(C)[n+](Cc2ccccc2)c2ccc(Cl)cc21	-8	-3	·	60*	20	1	73*	-1
COc1cc(S(=O)(=O)N(Cc2ccccc2)CC2CCCO2)ccc1-n1cnnn1 (stereo not drawn)	47	-3	-4	-3	-11	5	·	·
Cn1cnc(C(=O)N2CCN(C(=O)OC(C)(C)C)CC2)c1C(=O)N1CCN(C(=O)OC(C)(C)C)CC1	·	-1	-5	46*	8	-2	64*	0
COc1ccccc1N(CC(=O)Nc1ccc2c(c1)OCO2)S(=O)(=O)c1ccccc1	92*	2	-3	49*	17	·	64*	-4
COc1ccc(NC(=O)CCCSc2ccccc2)cc1	-30	-3	·	42*	9	29	7	·

Screening data from PubChem BioAssay.
